Shown is part of a subset that was picked to be rich in hits.
Shiga inhibitor – Shiga toxin inhibition; inhibition, % at 38.7 µM; 290,000 compounds, 9.2% hits; Vero cells, Shiga toxin protein synthesis inhibition reporter; in the data active means inhibition mostly above about 28%, no sharp cut-off; inactive means mostly below about 43%; further: 0% is about no effect
CHX counter – counter-screen hit for Shiga toxin inhibitors, cycloheximide; cell reporter, cycloheximide protein synthesis inhibition counterscreen; max response, %; 300,000 compounds, 12% hits; AID 2314; in the data active means max response mostly above about 13%, no sharp cut-off; inactive means mostly below about 14%; further: read at 38.3 µM for the half of the compounds with a filed dose; 0% is about no effect
NS1 inh – influenza NS1 inhibition. Potency, µM (doses to about 46.1 µM), for inactives: at the top dose activity, positive = more growth. 270,000 compounds, 0.4% hits; calls by dose curve; further: potency means the concentration at half of the fitted maximal effect; actives are rising curves; nearly all actives have a fitted effect of over 50% in size
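S. cerevisiae expressing influenza A NS1, grown in glucose, washed, then diluted 1:100 into pH 6.0 -URA galactose medium with 23 nl compound. Growth recovery read as OD600; NS1-free strain serves as control.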
AmpC inh detg – AmpC beta-lactamase inhibition with detergent present | AmpC hydrolysis of nitrocefin, absorbance 480 nm, 0.01% Triton | Potency, µM (series often up to 114 µM), without a hit: at the top dose activity change, negative = inhibition, usual class: inhibitors | P00811 | AID 485294 | 370,000 compounds, 0.041% hits;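 further: potency means the concentration at half of the fitted maximal effect; 0% = no-compound wells and -100% = no-enzyme wells; nearly all actives have a fitted effect of over 25% in size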
Target sequence (P00811 whole entry, looked up): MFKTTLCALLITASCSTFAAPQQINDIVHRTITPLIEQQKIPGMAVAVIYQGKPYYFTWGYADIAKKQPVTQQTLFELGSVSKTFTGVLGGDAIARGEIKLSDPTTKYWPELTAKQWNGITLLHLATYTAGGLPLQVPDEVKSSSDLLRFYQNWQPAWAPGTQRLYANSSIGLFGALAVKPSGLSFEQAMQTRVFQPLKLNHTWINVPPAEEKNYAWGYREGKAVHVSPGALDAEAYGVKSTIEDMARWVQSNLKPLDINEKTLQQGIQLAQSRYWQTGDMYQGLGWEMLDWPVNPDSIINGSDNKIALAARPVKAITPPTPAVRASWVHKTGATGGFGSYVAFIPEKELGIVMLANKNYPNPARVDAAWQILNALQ
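AmpC (5.3 nM in the dispensed reagent) in 20 mM phosphate pH 7.0 with 0.01% (detergent screen) or 0.0001% Triton X-100 was preincubated with compounds for 15 min at room temperature. Nitrocefin was then added from an 800 uM solution, and hydrolysis was followed at 480 nm.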
AmpC inh no detg – blocks E. coli AmpC beta-lactamase in detergent-free assay; P00811; AmpC nitrocefin hydrolysis, absorbance 480 nm, 0.0001% Triton; Potency, µM (top dose mostly 57.1 µM), without a hit: top-dose activity change, negative = inhibition, actives largely listed as inhibitors; 330,000 compounds, 0.52% hits; AID 485341;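 further: potency means the concentration at half of the fitted maximal effect; plate controls were no compound for no effect and no enzyme for full effect; nearly all actives have a fitted effect of over 20% in size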
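20 mM phosphate pH 7.0 + 0.01% (detergent screen) or 0.0001% Triton X-100; 5.3 nM AmpC reagent; cpd preinc 15 min RT; nitrocefin (800 uM stock) to start; A480 q20 s × 4 min; Activity was normalised to no-enzyme and no-compound control wells.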
An asterisk follows results filed as active; ? = inconclusive; . = no result given; [ ] = dose if it differs, or a comment. Unless noted, the call rests on the fitted dose curve; in most records, active means well fitted curve in the direction sought with a large enough effect; inconclusive means small, poorly fitted or top-dose-only effect, or another doubt; inactive means no such curve, though single readings can be large; an effect the other way counts as inactive or inconclusive.

SMILES | Shiga inhibitor | CHX counter | NS1 inh | AmpC inh detg | AmpC inh no detg
N#CCCN/N=C(\Cc1nc2ccccc2[nH]1)c1ccccc1 | 39 | 19 | -2% | -11% | -27%
COc1ccc(-c2ccc(C(=O)C3CC3)cc2)cc1 | 65* | 16* | -4% | -1% | -16%
Cc1ccc2nc3sc(C(=O)Nc4c(C)[nH]c(=O)[nH]c4=O)c(N)c3cc2c1 | 24 | 31* | 5% | ? | -4%
CCc1c(C)nc2cc(-c3ccc(Cl)cc3)[nH]n2c1=O | 35* | 35* | 28% | -17% | -27%
COCCN(C(=S)Nc1cccc(OC)c1)C(C)c1cccs1 (stereo unspecified) | 9 | 15* | -12% | ? | -28%
O=C(Nc1nc(-c2nc3ccccc3s2)cs1)c1ccco1 | 66* | 30* | -40% | -7% | -18%
Cc1ccc(CNC(=O)c2ccc(C#CC(C)(C)O)s2)cc1 | 36 | 14 | -2% | ? | -22%
Cc1cccc2cc3c(nc12)SC(=NCC1CCCO1)N(Cc1ccco1)C3 (stereo unspecified) | 41 | 20* | 22% | -3% | -1%
Cc1csc(NC(=O)CSc2nc(C)cs2)n1 | 25 | 17* | 10% | -7% | -21%
CC(C)Oc1ccc(-c2nc(NCC3CCCO3)c3ccccc3n2)cc1 (stereo unspecified) | 47* | 20* | -5% | 2% | 24%
CCCN=CC1=C(O)CC(c2ccccc2)CC1=O (stereo unspecified) | 11 | 4 | -3%[9.22 µM] | 3% | -13%
CCc1ccc(Nc2ncnc3nc[nH]c23)cc1 | 62* | 27* | -6% | 6% | -30%
COc1ccccc1C(=O)NC(=S)Nc1ccc(NC(=O)c2ccco2)cc1 | 23 | 8 | 3% | 5% | -20%
COc1ccc(-c2csc(NC(=O)C3CC(=O)N(Cc4ccco4)C3)n2)cc1 (stereo unspecified) | 13 | 10 | . | -15% | -3%
O=C(NCCSc1ccccc1)c1ccc(Br)cc1 | 81* | 48* | -26% | -7% | 12%[2.29 µM]
CCCOC(=O)CSc1ncnc2sc3c(c12)CCC(C)C3 (stereo unspecified) | . | . | . | 8% | .
CCOC(=O)c1cc(-c2ccccc2)n[nH]1 | 47* | 19* | 0% | -1% | -9%
O=C(NC(=S)NNC(=O)c1ccccc1O)c1cccnc1 | 51* | 14 | . | -10% | -10%
CCOc1ccccc1C(=O)Nc1ccc(S(=O)(=O)Nc2onc(C)c2C)cc1 | . | . | . | 5% | .
COc1cccc(/C=C/c2nc(C#N)c(NCCc3ccc(OC)c(OC)c3)o2)c1 | . | . | . | 19% | .
O=C(CSc1nc2ccccc2c(=O)[nH]1)Nc1ccccc1C(F)(F)F | 15 | -8 | 7% | -3% | ?
COc1ccc(C)cc1NC(=O)C1CCCN(S(=O)(=O)c2cccc3cccnc23)C1 (stereo unspecified) | -3 | -1 | -5% | 4% | 18%
COC(=O)c1ccccc1NC(=O)c1ccc2c(c1)OCCCO2 | 30 | 22* | -41% | -4% | -9%
CC(=O)N1N=C(c2ccc(C)cc2)OC1c1cccnc1 (stereo unspecified) | 61* | 18 | . | 2% | 1%
O=C(C/C=N/OCc1ccc(Cl)cc1Cl)c1ccccc1 | 47 | 20* | 0% | ? | -26%
SMILES | Shiga inhibitor | CHX counter | NS1 inh | AmpC inh detg | AmpC inh no detg
Cc1cc(C(=O)CSc2nc3ccccc3c(=O)[nH]2)c(C)n1CC1CCCO1 (stereo unspecified) | 143* | 43* | 0% | 3% | 6%
CN(C(=O)Cn1c(=O)n(CCC(=O)NCc2ccc3c(c2)OCO3)c(=O)c2sccc21)c1ccccc1 | . | . | . | 19% | .
COc1cc(/C=N/NC(=O)c2nonc2C)ccc1O | 63* | 29 | 6% | -2% | -18%
Cc1ccccc1NS(=O)(=O)c1ccc(Br)s1 | . | . | . | -5% | .
Cc1ccccc1-c1nc(SCC(=O)NCc2ccco2)c2c(=O)n(C)c(=O)n(C)c2n1 | . | . | . | -3% | .
O=C(CCOc1ccccc1)Nc1ccccc1[N+](=O)[O-] | 54 | 27* | . | -7% | -21%
Cc1occc1C(=O)Nc1nccs1 | 34 | 8 | 1% | ? | -11%
Cc1ccc(C)c(OCCCC(=O)Nc2ccccc2C(N)=O)c1 | 11 | 10 | 2% | 2% | -2%
CCc1ccc(NC(=O)Cn2cc(S(=O)(=O)N3CCCC3)c(S(=O)(=O)N3CCCC3)c2)cc1 | . | . | . | -4% | .
CCNc1c(NC(=O)c2ccccc2OCC)c(=O)oc2ccccc12 | . | . | . | -5% | .
COc1ccc([N+](=O)[O-])cc1NC(=O)C(C)OC(=O)/C=C/c1ccco1 (stereo unspecified) | 36* | 17* | 0% | -3% | -46%
O=C(CSc1ccccc1)NCc1ccccc1 | . | 18* | -2% | -15% | -8%
COc1cc(/C=C2/C(=N)N3N=C(CC(=O)N4CCOCC4)SC3=NC2=O)ccc1OCc1ccc(F)cc1 | 106* | 40* | 11% | 1% | -20%
O=C(c1ccc(CSc2nc3ccncc3n2Cc2ccccc2F)cc1)N1CCCCCC1 | . | . | . | 5% | .
CC1CN=C(N(C(=O)Nc2ccccc2)c2ccc(F)cc2)S1 (stereo unspecified) | 21 | 11 | 0% | -8% | -22%
Cc1ccc(-c2cc3cccc[n+]3cc2-c2ccc(C)cc2)cc1 | 17 | 1 | 19% | -7% | 34%
COCC(=O)n1nc(-c2ccccc2)nc1NCc1ccc(F)cc1 | 47* | 15 | -6% | -11% | -23%
O=C(CSCc1ccc(Br)cc1)N1CCOCC1 | 64* | 31* | -6% | 2% | 12%
Cc1cc(N/C=C2\CCCCC2=O)no1 | 38 | 16* | -6% | 3% | -3%
CCC1CSC(Nc2ccc(C(=O)/C=C/c3cccc(C)c3)cc2)=N1 (stereo unspecified) | -2 | 13* | 13% | 1% | -5%
CCOc1ccc(N(C)C(=O)c2oc(=O)c3ccccc3c2-c2ccccc2)cc1 | . | . | . | 0% | .
COc1ccccc1NC(=O)COc1ccc(C(=O)NCc2ccccc2)cc1OC | . | . | . | -13% | -27%
O=C(CCc1nnc(CCCCc2ccccc2)o1)NCc1cccc(F)c1 | 13 | 1 | -9% | 0% | 128%
CC1=C(C)[N+](=O)C2(O)CCCCC2(C)N1[O-] (stereo unspecified) | 16 | -7 | ? | 11% | -24%
O=C(Nc1cccc(C(F)(F)F)c1)C1CCCN(c2ncccn2)C1 (stereo unspecified) | 6 | -2 | -39% | -1% | -4%
CC(C)OC(=O)c1cccc(C(=O)O)n1 | -10 | -2 | 3% | 1% | -25%
O=C(N/N=C/c1ccncc1)c1sc2ccccc2c1Cl | 18 | 13 | -40% | -13% | -17%

Source: PubChem (National Center for Advancing Translational Sciences (NCATS))
